# In the supplement of paper PMC3545927:
# The list shows a part of the results. The hit rate among all sequences tested is not known here.
# Target: furin, P09958
# Assay: furin cleavage Z-score vs untreated control; higher = more cleavage, active = 3.5 or more, inactive = 1 or less, 8 variable residues between constant flanks
# How it was run: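 To give the cleavage Z-score, log read counts were set against furin-free reactions, lowess-adjusted and scaled by median absolute deviation. These counts came from PCR adapter-tagged, sequenced DNA released when purified furin cut 8-mer peptides fused to a cDNA oligonucleotide and held on magnetic beads by their N-terminus. Digests were 0.01 ml, 1:10 enzyme:substrate, in 50 mM HEPES pH 7.5 with CaCl2 and NaCl, for 7.5, 15 or 30 min.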
# Chain of furin, P09958 (P09958 whole entry): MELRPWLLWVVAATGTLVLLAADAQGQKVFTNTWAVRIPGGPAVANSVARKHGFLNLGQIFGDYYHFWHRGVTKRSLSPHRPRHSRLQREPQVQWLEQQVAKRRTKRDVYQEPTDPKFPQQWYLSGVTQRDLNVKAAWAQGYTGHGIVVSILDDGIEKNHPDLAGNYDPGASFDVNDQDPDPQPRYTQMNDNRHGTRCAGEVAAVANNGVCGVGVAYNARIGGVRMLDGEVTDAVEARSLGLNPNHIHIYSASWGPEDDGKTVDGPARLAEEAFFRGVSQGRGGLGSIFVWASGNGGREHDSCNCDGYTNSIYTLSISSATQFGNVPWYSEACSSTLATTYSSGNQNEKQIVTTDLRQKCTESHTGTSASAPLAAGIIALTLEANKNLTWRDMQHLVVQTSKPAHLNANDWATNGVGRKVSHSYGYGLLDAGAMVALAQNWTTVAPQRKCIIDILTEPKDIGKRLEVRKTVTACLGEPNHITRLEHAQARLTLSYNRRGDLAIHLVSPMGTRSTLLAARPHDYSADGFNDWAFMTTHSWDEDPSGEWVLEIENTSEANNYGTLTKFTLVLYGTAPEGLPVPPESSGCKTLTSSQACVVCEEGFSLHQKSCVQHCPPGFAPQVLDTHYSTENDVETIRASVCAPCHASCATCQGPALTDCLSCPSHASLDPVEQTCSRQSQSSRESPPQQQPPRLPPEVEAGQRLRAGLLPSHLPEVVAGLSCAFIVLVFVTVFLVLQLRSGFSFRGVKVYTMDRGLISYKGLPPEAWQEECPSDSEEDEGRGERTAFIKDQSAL
Sequence,furin cleavage Z-score (7.5 min),furin cleavage Z-score (15 min),furin cleavage Z-score (30 min)
CAQDVLKEVKAGNASASA [HC1403],-1.57 (inactive),-2.35 (inactive),-1.62 (inactive)
CAITAEAAGRAGNASASA [HC1251],0.707 (inactive),-1.39 (inactive),-1.45 (inactive)
CARQRRGFHHAGNASASA [FS-2365],0.595 (inactive),4.95 (active),6.76 (active)
CARDRRGCFAAGNASASA [FS-2253],-0.438 (inactive),-0.0621 (inactive),0.916 (inactive)
CARQRRPTGPAGNASASA [FS-2511],-1.58 (inactive),-0.922 (inactive),0.378 (inactive)
CARQRRLLAAAGNASASA [FS-3042],-1.14 (inactive),-0.921 (inactive),0.324 (inactive)
CARQRRGCFRAGNASASA [FS-2446],1.29,2.53,4.76 (active)
CARQRRGTGAAGNASASA [FS-2762],3.78 (active),4.54 (active),4.93 (active)
CARQRREMVAAGNASASA [FS-2589],4.84 (active),5.77 (active),5.19 (active)
CANGSWHLNSAGNASASA [HC369],-0.0133 (inactive),2.38,0.739 (inactive)
CAHREVPCHRAGNASASA [HC2435],-0.316 (inactive),1.36,2.65
CAVTKLPLAVAGNASASA [HC1460],-0.671 (inactive),-0.455 (inactive),0.174 (inactive)
CARTPCSGSWAGNASASA [HC1833],-0.828 (inactive),-0.942 (inactive),-0.629 (inactive)
CADQERKARYAGNASASA [FS-758],-0.446 (inactive),0.477 (inactive),0.913 (inactive)
CASGGRTKRYAGNASASA [FS-191],8.8 (active),10.7 (active),9.18 (active)
CANKFRTKRYAGNASASA [FS-695],9.46 (active),8.84 (active),7.04 (active)

Sequence,furin cleavage Z-score (7.5 min),furin cleavage Z-score (15 min),furin cleavage Z-score (30 min)
CAKYSRSYRYAGNASASA [FS-937],-0.221 (inactive),-0.443 (inactive),0.667 (inactive)
CASGGPLLCPAGNASASA [HC743],0.483 (inactive),-0.364 (inactive),-1.12 (inactive)
CARVTAILSSAGNASASA [HC1132],1.14,0.277 (inactive),-0.773 (inactive)
CARRSRSSYTAGNASASA [FS-3070],-0.67 (inactive),0.865 (inactive),2.05
CARRSRSPRTAGNASASA [FS-3069],8.32 (active),10.6 (active),7.67 (active)
CADFEVVTSTAGNASASA [HC2287],0.0621 (inactive),-1.1 (inactive),-1.43 (inactive)
CARGPRAVSTAGNASASA [FS-2334],0.54 (inactive),0.906 (inactive),1.4
CARRSRKVGSAGNASASA [FS-2455],-0.487 (inactive),0.947 (inactive),0.792 (inactive)
CARRVRIVSRAGNASASA [FS-1923],-0.897 (inactive),0.174 (inactive),1.35
CASRSRSPRPAGNASASA [FS-1283],-0.34 (inactive),0.132 (inactive),-0.275 (inactive)
CARCPRQVSTAGNASASA [FS-3216],4.16 (active),3.66 (active),6.67 (active)
CARAARGTIGAGNASASA [FS-2879],-0.0204 (inactive),-0.846 (inactive),0.286 (inactive)
CARAARSRGAAGNASASA [FS-2324],-0.759 (inactive),-0.113 (inactive),-0.259 (inactive)
CARRSRDVSCAGNASASA [FS-2519],4.17 (active),5.01 (active),5.69 (active)
CARAARHVVAAGNASASA [FS-1988],0.916 (inactive),2.53,4.88 (active)
